# Assay outcomes (PubChem)
# Sm TGR inh = qHTS Assay for the Inhibitors of Schistosoma Mansoni Peroxiredoxins; Schistosoma mansoni thioredoxin glutathione reductase (TGR), Q962Y6; AID 485364, 2010; hit rate 3% among 360,000; Potency, µM (doses to about 114 µM), for inactives: top-dose activity change, negative = inhibition, hits mostly inhibitors; purified TGR, DTNB reduction, TNB absorbance 405 nm; note: nearly all actives have a fitted effect of over 60% in size
#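 First, TGR (20 nM dispensed) and NADPH were mixed with compound. Second, a 15 min room-temperature incubation followed. Third, further NADPH and then DTNB were added to start the reaction. Finally, TNB absorbance was monitored kinetically.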
# FMDV inh = High Throughput Screening for Foot and Mouth Disease Virus Antivirals; Potency, µM (top dose mostly 57.9 µM), for inactives: at the highest dose activity change, negative = inhibition, hits mostly inhibitors; hit rate 1.2% among 410,000; FMDV antiviral cell-based qHTS; calls by dose curve; tested in HEK293T cells; note: read-out not given here; nearly all actives have a fitted effect of over 45% in size
# HCV inhibitor = qHTS Assay for Inhibitors of Hepatitis C Virus (HCV) | Huh7.5.1 HCVcc-Cre infection, luciferase reporter, 44 h | Potency, µM (titrated, usually from 41.8 µM), for the others: at the highest dose activity change, negative = inhibition, most hits filed as inhibitors | hit rate 3.4% among 340,000
#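 1,000 cells/well; 4 h culture; + compound; + HCVcc-Cre (~0.5 moi); 44 h; luciferase substrate, RT 15 min; read 15 sec.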
# Marburg entry inh = qHTS for inhibitors of binding or entry into cells for Marburg Virus; Marburg virus pseudotyped entry inhibition, cell reporter; Potency, µM (highest dose often 37.8 µM), for inactives: at the highest dose activity change, negative = inhibition, hits mostly inhibitors; hit rate 1.8% among 300,000; AID 540276, 2011; calls by dose curve; tested in HEK293 cells
# Lassa entry inh = qHTS for Inhibitors of binding or entry into cells for Lassa Virus. Lassa virus pseudotype entry inhibition, cell reporter. Potency, µM (titrated, usually from 37.9 µM), for inactives: top-dose activity change, negative = inhibition, hits mostly inhibitors. hit rate 1.2% among 300,000. AID 540256, 2011; calls by dose curve; tested in HEK293 cells; note: nearly all actives have a fitted effect of over 50% in size
# RE007 growth inh = qHTS Assay for Inhibitors of the HIV-1 protein Vpr | S. pombe RE007 Vpr strain, BacTiter-Glo ATP luminescence, 24 h | Potency, µM (doses to about 92.2 µM), inactives show top-dose activity change, negative = less growth, most hits filed as inhibitors | hit rate 0.21% among 360,000 | AID 651644, 2012; active = well fitted falling curve with a large enough effect; inconclusive = small, poorly fitted or top-dose-only effect; inactive = no such curve, though single readings can be large or run the other way; note: nearly all actives have a fitted effect of over 50% in size
#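 Fission yeast strain RE007, carrying one chromosomally integrated HIV-1 vpr copy, was seeded at OD 0.01 in PMG+AL medium with 23 nL pinned compound. After 24 h at 30 °C and 99% humidity, viability was read by BacTiter-Glo luminescence.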
# Numbers without * were called inactive; ? = inconclusive; . = no result given; [ ] = another dose, or the depositor's remark. In the library only some 7.2% were active in any assay of this set; here they are far more common. Unless noted, calls come from the whole dose curve; as a rule, active = well fitted curve in the direction sought with a large enough effect; inconclusive = small, poorly fitted or top-dose-only effect, or another doubt; inactive = no such curve, though single readings can be large; an effect the other way counts as inactive or inconclusive. % is set by controls: 0 for no effect and ±100 for the full control effect; potency is the fitted concentration of half-maximal effect.
SMILES,Sm TGR inh,FMDV inh,HCV inhibitor,Marburg entry inh,Lassa entry inh,RE007 growth inh
CCOC(=O)c1c(C)oc2c1c(C(c1ccccc1)N1CCOCC1)c(O)c1ccccc12 (stereo unspecified),10µM*,74%,?,?,23µM*,?
CCc1ccccc1NC(=O)Cn1nnc(C(=O)NCc2ccco2)c1N,0%,3%,.,?,?,.
CN(C)c1ccc(C=c2c3ccccc3n3c2c2c([n+]3C)CCCC2)cc1,.,6.3µM*,?,4.5µM*,7.9µM*,?
O=C(COc1ccc(Br)cc1CO)Nc1ccc(F)cc1,-2%,-5%,?,1%,9%,-19%
CC1CCc2c(sc3ncnc(NCc4cccnc4)c23)C1 (stereo unspecified),9%,-5%,25µM*,-1%,-3%,-11%
Cc1c(CBr)[n+](=O)c2c(n1[O-])C(Br)CCC2Br (stereo unspecified),4µM*,-12%,-6%,?,1%,0%
COc1ccc(C(C)=O)cc1COc1ccccc1[N+](=O)[O-],11µM*,-16%,6.3µM*,-2%[46.1 µM],-24%[46.1 µM],9%
COC(=O)c1ccc(C2Nc3cccc4cccc(c34)N2)cc1,?,-27%,-15%,1%[46.1 µM],-4%,-19%
Cc1ccc(NCc2ccc(O)c3ncccc23)cc1,?,-5%,5.6µM*,?,?,-14%
Cc1ccccc1N1C(=O)[C@@H]2[C@H](ON(c3ccccc3)[C@H]2c2ccncc2)C1=O,.,.,.,-6%,.,.
Cc1cccc(NC(=O)c2cccc(N3CCCS3(=O)=O)c2)c1,6%,22%,.,.,?,.
COc1cc(NC(=O)c2ccc(-c3nc(COc4ccccc4)c(C)o3)cc2)cc(OC)c1,5%,0%,.,.,?,.
O=C(OCc1ccccc1)N1CCC2CC1c1cc(-c3ccccc3)ccc12 (stereo unspecified),.,31%,-17%,.,.,-3%
COc1ccc(C2C(C(C)=O)=C(C)Nc3ncnn32)cc1 (stereo unspecified),35µM*,-1%,-4%,.,.,9%
COc1ccc(C)cc1NC(=O)CCS(=O)(=O)c1ccc2c(c1)CC(=O)N2C,8%,22%,.,.,27%[46.1 µM],.
COc1ccc(C(c2nnnn2Cc2ccc(F)cc2)N2CCN(c3ccccc3)CC2)cc1 (stereo unspecified),3%,-6%,-11%,?,?,15%
CC1(C)N=C(SCc2ccc(F)cc2)c2ccccc2N1,4%,-36%,.,.,2%[46.1 µM],.
CCOC(=O)c1cc(-c2ccccc2)sc1NC(=O)CN1C(=O)NC(CC)(c2ccc(F)cc2)C1=O (stereo unspecified),-8%,-11%,10µM*,?,2%,11%
Cn1nnnc1Sc1ncnc2scc(-c3ccc(C(F)(F)F)cc3)c12,-31%,11µM*,.,.,.,.
Cc1cc(C(=O)N/N=C/c2ccc3c(c2)OCO3)c(C)n1-c1ccc(F)cc1,-19%,46%,?,-13%[46.1 µM],6%,-16%
Cc1nc2c(c(SCC(=O)Nc3ccccc3C(F)(F)F)n1)CCC2,0%,0%,.,10%[46.1 µM],?,.
CCOC(=O)OC[C@H]1O[C@H](c2ccc(C(C)=O)cc2)C=C[C@H]1Oc1ccc(-c2ccccc2)cc1,.,.,.,3%[14.2 µM],?,.
